Assay outcomes deposited in PubChem BioAssay by The Scripps Research Institute Molecular Screening Center.
PME-1 primary: PME-1 (human) inhibition | Q9Y570 | AID 2130 | 0.53% of 320,000 active | recombinant PME-1, FP-Rh probe fluorescence polarization | inhibition, % at 5.9 µM;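 active = inhibition above the campaign mean of all compounds plus 3 SD, cut at about 26% in these data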;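 note: competitive labeling of PME-1 active site by serine hydrolase directed probe; inhibitors block probe labeling so polarization falls and inhibition rises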
Target sequence (Q9Y570 whole entry, looked up): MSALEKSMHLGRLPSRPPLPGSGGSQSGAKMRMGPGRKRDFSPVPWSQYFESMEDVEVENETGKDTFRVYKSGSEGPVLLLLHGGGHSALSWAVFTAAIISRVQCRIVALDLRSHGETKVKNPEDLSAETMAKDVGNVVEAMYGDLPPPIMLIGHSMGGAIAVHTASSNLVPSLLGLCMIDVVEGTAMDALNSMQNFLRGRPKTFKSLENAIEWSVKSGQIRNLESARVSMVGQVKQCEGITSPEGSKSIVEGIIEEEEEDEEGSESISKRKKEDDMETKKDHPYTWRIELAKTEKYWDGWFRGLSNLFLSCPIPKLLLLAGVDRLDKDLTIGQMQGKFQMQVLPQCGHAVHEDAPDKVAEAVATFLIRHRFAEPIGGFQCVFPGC
PAFAH1B3 FP inh: PAFAH1B3 (human) inhibition; recombinant PAFAH1B3, FP-rhodamine probe, fluorescence polarization; inhibition, % at 3.39 µM; 0.28% of 340,000 active;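 active = inhibition above the screen-wide average of all tested compounds plus 3 SD, cut at about 25% in these data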
PAFAH2 inh: PAFAH2 (human) inhibition; 0.99% of 340,000 active; recombinant PAFAH2, FP-rhodamine activity probe, fluorescence polarization; inhibition, % at 3.39 µM;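 active = inhibition above the mean over all tested compounds plus 3 SD, cut at about 30% in these data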;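 note: inhibitors block probe labeling of enzyme so polarization drops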
Fam108B inh: counter-screen for RBBP9 inhibitors: inhibitors of mouse Fam108B; recombinant Fam108B, FP-Rh probe fluorescence polarization; 0.33% of 300,000 active; inhibition, % at 9.51 µM;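 active = inhibition above the screen mean inhibition plus 3 SD, computed separately per campaign, cut at about 18% in these data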;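 note: inhibitors lower polarization as less probe binds the enzyme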
PAFAH1B2 inh: PAFAH1B2 (human) inhibition; P68402; recombinant PAFAH1B2, FP-rhodamine activity probe, fluorescence polarization; inhibition, % at 3.39 µM; 1.2% of 340,000 active; AID 492953;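 active = inhibition above the mean of all tested compounds plus 3 SD, cut at about 24% in these data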
Target sequence (P68402 whole entry, looked up): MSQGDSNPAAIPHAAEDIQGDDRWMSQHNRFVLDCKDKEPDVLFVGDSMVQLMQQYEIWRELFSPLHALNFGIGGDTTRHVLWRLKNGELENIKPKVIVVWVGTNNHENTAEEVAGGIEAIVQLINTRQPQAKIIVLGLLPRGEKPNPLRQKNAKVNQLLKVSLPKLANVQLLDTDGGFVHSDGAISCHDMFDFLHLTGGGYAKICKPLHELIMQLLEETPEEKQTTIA
pPAFAH FP inh: inhibitors of human plasma PAF acetylhydrolase (pPAFAH) | Q13093 | recombinant pPAFAH, FP-rhodamine probe fluorescence polarization | inhibition, % at 3.39 µM | 1.5% of 330,000 active | AID 463082;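 active = inhibition above the mean inhibition across the screen plus 3 SD, cut at about 25% in these data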;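 note: inhibitors block binding of the rhodamine activity-based probe so polarization drops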
Large screens that a line does not name were inactive. In the library only some 2.8% were active in any assay of this set; here they are far more common.

O=C(Cc1cccs1)N/N=C/C=C/c1ccco1	pPAFAH FP inh 25
COc1cc2c(cc1OC)CN(CC(=O)Nc1ccc(Cl)c(S(=O)(=O)N(C)C)c1)CC2	PME-1 primary 40
O=C(NCCc1ccccc1)C1CCCN1C(=O)Nc1cccc(Cl)c1 (centres undefined)	PAFAH1B2 inh 27
CC(Oc1ccc2ccc(=O)oc2c1)C(=O)NCCN1CCOCC1 (centres undefined)	none
Cc1cc(C)c(C)c(S(=O)(=O)N2CCC(C(=O)NCCCN3CCOCC3)CC2)c1C	none (no result: Fam108B inh)
Cc1ccc(SCCNC(=O)c2ccccc2F)cc1	PAFAH1B2 inh 25
CCn1c2ccccc2c2cc(NC(=O)c3ccc(C)c([N+](=O)[O-])c3)ccc21	PME-1 primary 37
Cc1c(O)ccc(C(=O)CN2CCN(Cc3ccccc3)CC2)c1O	none
CCOc1cc(CNCCSc2nnnn2C)cc(Br)c1OCc1ccccc1F	pPAFAH FP inh 25
CC(C)c1ccc(N(CC(=O)NCc2ccco2)C(=O)CCC(=O)Nc2ccccn2)cc1	none
Cc1c(C(=O)N2CCCCC2)c(S(=O)(=O)N2CCN(c3ccc(F)cc3)CC2)c(C)n1C	none
Oc1c(/C=N/Nc2cccc3cccnc23)ccc2ccccc12	pPAFAH FP inh 29.9
Cn1nnc(NC(=O)CSc2ccc(Cl)cc2)n1	PAFAH1B2 inh 25
O=C(Nc1ccc(N2CCOCC2)cc1)Nc1ccc(Cl)c(Cl)c1	PME-1 primary 28
CC(NC(=O)c1c(F)cccc1Cl)c1ccc(-n2ccnc2)cc1 (centres undefined)	none
COc1ccc(Cn2c(=S)[nH]c3ccccc3c2=O)cc1	none
O=C(Nc1cc([N+](=O)[O-])ccc1O)c1ccc2c(c1)C(=O)N(Cc1ccco1)C2=O	pPAFAH FP inh 29.9
O=[N+]([O-])c1cc(-n2cnnn2)ccc1N1CCC(Cc2ccccc2)CC1	pPAFAH FP inh 28
C[C@@H]1CN([C@H](C)CO)C(=O)c2cc(NC(=O)Cc3ccccc3)ccc2O[C@H]1CN(C)Cc1ccc(Oc2ccccc2)cc1	pPAFAH FP inh 25 (no result: PME-1 primary, Fam108B inh)
COCCNC(=O)C(Cc1c[nH]c2ccccc12)NC(=O)OCc1ccccc1 (centres undefined)	none
COc1cc2cc(CN(Cc3nnnn3Cc3ccco3)C3CCCCC3)c(=O)[nH]c2cc1OC	pPAFAH FP inh 26
COC(=O)CCC/C=C1/SCC(NC(=O)c2ccccc2)C1=O (centres undefined)	pPAFAH FP inh 26
CN(C(=O)CSc1nnc(-c2ccc(F)cc2)n1C)C1CCS(=O)(=O)C1 (centres undefined)	none (no result: PME-1 primary, Fam108B inh)
COc1cccc(NC(=O)C(=O)c2cn(CC(=O)N3CCCC3)c3ccccc23)c1	none
CCOc1ccccc1N1CC(O)=C(c2nc3ccccc3s2)C1=N	pPAFAH FP inh 33
CCOC(=O)C1=C(C)Nc2ccccc2N/C1=N\S(=O)(=O)c1cccc(Cl)c1	PME-1 primary 26.2 (no result: Fam108B inh)
COc1ccc(S(=O)(=O)N2CCCCCC2)cc1NC(=O)CN1C(=O)NC(C)(c2ccccc2)C1=O (centres undefined)	none
Cc1cccc(C(=O)OCC(=O)NN2C(=O)NC3(CCCCC3)C2=O)c1	none (no result: Fam108B inh)
C/C(=N/OC(=O)C1CC12CCC2)c1ccc(Br)cc1 (centres undefined)	PAFAH2 inh 51, PAFAH1B2 inh 52
O=C(Nc1ccc(N2CCOCC2)cc1)C1(c2ccc(Cl)cc2)CCC1	PAFAH1B2 inh 80
Cc1ccc(-n2ncc3c(=O)n(CC(=O)N(C(C)C)C(C)C)cnc32)cc1	none
O=C(CCCN1C(=O)/C(=C\c2ccccc2)SC1=S)Nc1ccc(O)cc1C(=O)O	PAFAH1B2 inh 64
O=C(c1ccco1)N1CCN(C(=O)c2ccc(-c3ccccc3Cl)o2)CC1	none (no result: Fam108B inh)
O=C(O)CCCN1C(=O)/C(=C\c2ccco2)SC1=S	none (no result: PME-1 primary, Fam108B inh, pPAFAH FP inh)
CC1CCN(S(=O)(=O)c2ccc3[nH]c(=O)c(=O)[nH]c3c2)CC1	PAFAH1B2 inh 60
COc1cc(Cl)c(C)cc1NC(=O)CNC(=O)Cn1cnc2ccccc2c1=O	none
Cc1ccc(OCC(=O)N[C@@H](C)c2nnc3ccccn23)cc1C	none
COc1ccc(C2C(C(=O)c3sc(C)nc3C)=C(O)C(=O)N2CCCn2ccnc2)cc1 (centres undefined)	none
CCCc1nc2c(=O)n(C)c(=O)nc-2n(C)n1	PAFAH1B3 FP inh 78.5, PAFAH2 inh 60.1, PAFAH1B2 inh 35.6 (no result: PME-1 primary, Fam108B inh, pPAFAH FP inh)
COc1cc(/C=C/C(=O)N2CCN(C(=O)/C=C/c3cc(OC)c(OC)c(OC)c3)CC2)cc(OC)c1OC	none
CCn1c(SCC(=O)Nc2ccc(N3CCOCC3)cc2)nnc1C1CC1	none (no result: Fam108B inh)
CCOc1cc(C=O)ccc1OCCSc1ccc(C)cc1	PAFAH1B2 inh 30
COc1ccc(-c2cc(C(=O)N3CCN(C(=O)c4ccccc4F)CC3)[nH]n2)cc1	PME-1 primary 30.4
COc1ccc(OC)c(NC(=O)CSc2sc3c(O)cc(=O)[nH]c3c2C#N)c1	none
Cc1ccc(SCC(=O)O/N=C(\N)c2cccc([N+](=O)[O-])c2)cc1	PAFAH1B2 inh 35.8
C=CCn1c(SCC(=O)N2CCCC2=O)nc2sc(CC)cc2c1=O	PME-1 primary 36.8 (no result: Fam108B inh)
CN1CCN(CC(=O)Nc2sc3c(c2C(=O)Nc2ccccc2)CCCC3)CC1	none
COc1ccc(NC2CCCN(C(=O)C3(C)CCCCC3)C2)cc1 (centres undefined)	none
CCOc1ccc(S(=O)(=O)N2CCN(C(=O)c3ccc(Cl)c(S(=O)(=O)N4CCOCC4)c3)CC2)cc1	none (no result: PME-1 primary, Fam108B inh, pPAFAH FP inh)
O=C(Cc1cccc(NC(=O)C2CCCN(C(=O)CCc3ccccc3)C2)c1)Nc1cccc(C(=O)N2CCCCC2)c1 (centres undefined)	none (no result: PME-1 primary, Fam108B inh, pPAFAH FP inh)
O=C(COC(=O)CNC(=O)c1ccc(Cl)c([N+](=O)[O-])c1)NCC1CCCO1 (centres undefined)	none (no result: Fam108B inh)
COc1cc(/C=C/C(=O)OCC(=O)Nc2ccccc2Cl)cc(OC)c1OC	none
CC(C)CN(C(=O)COC(=O)CSc1ccc([N+](=O)[O-])cc1)C1CCS(=O)(=O)C1 (centres undefined)	PAFAH1B2 inh 25
Cc1ccc(SCCC(=O)NCCSCc2ccccc2C)cc1	PAFAH1B2 inh 42
Cc1c(N/C(=N/S(=O)(=O)c2ccccc2)c2ccc(Cl)cc2)c(=O)n(-c2ccccc2)n1C	none
O=C(COC(=O)C1CC1)Nc1ccc(Oc2ccccc2)cc1	PAFAH2 inh 91, pPAFAH FP inh 27
CC1CC1C(=O)OCC(=O)Nc1ccc2[nH]c(=O)[nH]c2c1 (centres undefined)	none
O=C(COC(=O)c1cc(-c2ccco2)nc2ccccc12)NCc1ccccc1	pPAFAH FP inh 34.2
N#Cc1cc(N2CCCCC2)c([N+](=O)[O-])cc1C#N	none
COc1cc(Cl)c(C)cc1NC(=O)CSc1ccc(C)cc1	PAFAH1B2 inh 34
